These results are taken from PubChem BioAssay (NCI).

Among the test systems are NCI-H23 lung; NCI-H226 lung; NCI-H322M lung; HOP-62 NSCLC; NCI-H460 lung; HOP-92 NSCLC; NCI-H522 lung; A549/ATCC NSCLC; 786-0 renal; COLO 205 colon; DU-145 prostate; K-562 leukemia; MALME-3M melanoma; MDA-MB-231 breast; RXF 393 renal; SF-268 CNS; SF-295 CNS; SF-539 CNS; UACC-257 melanoma; M14 melanoma.
Assay in all cases: NCI-60 one-dose screen, 48 h (100 = growth as untreated, 0 = no growth, -100 = all killed)
Common to all, as to conditions: 10 µM unless noted

Molecules are shown by their SMILES. About 83,000 compounds went through this panel and 20% of them were active in at least one assay; those are over-represented in the sample as a whole.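 Results are percent growth after 48 hours of single-concentration exposure. 100 means growth as in untreated cells, lower positive values show inhibition; negative values down to -100 show cell death.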 Unmarked numbers belong to inactive results. Activity calls are given as the source filed them. Rule for the calls: active = growth percent below 10; inactive = the rest.

Take `COC(CC(F)F)c1cn(S(=O)(=O)c2ccc(C)cc2)c2ccccc12` (stereo not given): the growth was 52% in the assay on NCI-H23 lung; 75.9% in the assay with NCI-H226 lung; 27.8% in the assay with NCI-H322M lung; 34.1% in the assay with HOP-62 NSCLC; 11.6% in the assay on NCI-H460 lung; 40.8% in the assay with HOP-92 NSCLC. Further, the growth is 42.7% in the assay on NCI-H522 lung; 33.9% with A549/ATCC NSCLC; 35.3% in the assay with 786-0 renal; 3.62% (active) with COLO 205 colon; 21.3% with DU-145 prostate; 14.5% in the assay on K-562 leukemia. In addition, the growth in the assay on MALME-3M melanoma was 50.9%; in the assay on MDA-MB-231 breast it was 38.2%; in the assay on RXF 393 renal, 39.4%; in the assay on SF-268 CNS, 42%; with SF-295 CNS it was 15%; in the assay on SF-539 CNS it was 15.7%. In addition, the growth with UACC-257 melanoma is 37.1%; in the assay on M14 melanoma, 7.65% (active).
For the molecule `Nc1nc2ccccc2c2c(=O)c3cccc(Cl)c3sc12`, the growth with NCI-H23 lung was 80.3%; in the assay on NCI-H226 lung, 94.4%; with NCI-H322M lung, 89.1%; with HOP-62 NSCLC it was 81.8%; in the assay with NCI-H460 lung, 61.5%; with HOP-92 NSCLC, 101%. Further, the growth in the assay on NCI-H522 lung is 93.3%; with A549/ATCC NSCLC, 76.8%; with 786-0 renal, 96.2%; with COLO 205 colon it was 57.2%; in the assay with DU-145 prostate, 94.7%; in the assay on K-562 leukemia, 91.7%. In addition, the growth with MALME-3M melanoma was 101%; in the assay with MDA-MB-231 breast, 78.9%; with RXF 393 renal, 106%; with SF-268 CNS, 102%; with SF-295 CNS it was 97.9%; in the assay with SF-539 CNS, 88.4%. Further, the growth is 104% in the assay with UACC-257 melanoma and 96.9% with M14 melanoma.
For the molecule `CC1CN(S(=O)(=O)c2oc(-c3ccc(Cl)cc3)nc2C#N)CC(C)O1` (stereo not given), the growth with NCI-H23 lung is 77.8%; in the assay with NCI-H226 lung, 87.4%; with NCI-H322M lung it was 97.9%; with HOP-62 NSCLC, 101%; in the assay with NCI-H460 lung, 103%; with HOP-92 NSCLC, 76.3%. Further, the growth in the assay on NCI-H522 lung is -16.2% (active); with A549/ATCC NSCLC it was 100%; in the assay on 786-0 renal, 79%; in the assay on COLO 205 colon, 2.95% (active); with DU-145 prostate, 97.7%; in the assay with K-562 leukemia it was 4.49% (active). Also, the growth in the assay on MALME-3M melanoma is 46.4%; in the assay with MDA-MB-231 breast, 90.7%; in the assay on RXF 393 renal it was 40.3%; in the assay on SF-268 CNS it was 111%; in the assay with SF-295 CNS, 97.9%; with SF-539 CNS, 60.7%. The figures for the growth with UACC-257 melanoma and in the assay with M14 melanoma were 87.3% and 67.9%, respectively.
For the molecule `N#CSc1c[nH]c2cccc(/C=C/C(=O)/C=C(/C=C/c3cccc4[nH]cc(SC#N)c34)OB(F)F)c12`, the growth in the assay on NCI-H23 lung is -45.4% (active); in the assay with NCI-H226 lung, -75.9% (active); in the assay with NCI-H322M lung it was 53.7%; in the assay on HOP-62 NSCLC, -26.1% (active); in the assay with NCI-H460 lung, 4.16% (active); in the assay on HOP-92 NSCLC, -62.1% (active). The growth was -65.2% (active) in the assay with NCI-H522 lung; -8.65% (active) in the assay with A549/ATCC NSCLC; -51.6% (active) in the assay with 786-0 renal; -60% (active) in the assay on COLO 205 colon; -69.4% (active) with DU-145 prostate; -14.8% (active) in the assay on K-562 leukemia. Also, the growth is -52.8% (active) in the assay on MALME-3M melanoma; -42.3% (active) in the assay on MDA-MB-231 breast; -77.6% (active) with RXF 393 renal; 8.33% (active) in the assay with SF-268 CNS; -4.04% (active) with SF-295 CNS; -8.18% (active) in the assay with SF-539 CNS. Further, the growth in the assay on UACC-257 melanoma was -50.6% (active); with M14 melanoma, -40.9% (active).
Consider `CSc1nnc(-c2cc3c([nH]c4ccccc43)c(-c3cccc(O)c3)n2)n1-c1ccccc1`, for which the growth is 55.1% with NCI-H23 lung; 51.6% with NCI-H226 lung; 43.3% in the assay on NCI-H322M lung; 47.6% in the assay with HOP-62 NSCLC; 12.1% in the assay with NCI-H460 lung; 48.7% with HOP-92 NSCLC. Moreover, the growth is -15% (active) in the assay with NCI-H522 lung; 46.1% with A549/ATCC NSCLC; 24.1% in the assay on 786-0 renal; 85.3% with COLO 205 colon; 33.9% with DU-145 prostate; 15.8% with K-562 leukemia. The growth with MALME-3M melanoma is 22.1%; with MDA-MB-231 breast, 34.6%; with RXF 393 renal it was 9.95% (active); with SF-268 CNS, 39.5%; in the assay with SF-295 CNS, 24.8%; in the assay on SF-539 CNS it was -7.08% (active). For the same molecule, the figures for the growth in the assay on UACC-257 melanoma and in the assay on M14 melanoma were 59.9% and 14.5%, respectively.
As to `Cc1[nH]c(C(=O)Nc2ccc(C(=O)N3CCN(c4cc5c(cc4F)c(=O)c(C(=O)O)cn5C4CC4)CC3)cc2OC(C)C)c(Cl)c1Cl`, the growth in the assay with NCI-H23 lung is 78.4%; in the assay on NCI-H226 lung, 96.5%; with NCI-H322M lung, 90.3%; in the assay on HOP-62 NSCLC, 97.8%; in the assay on NCI-H460 lung, 8.48% (active); with HOP-92 NSCLC it was 46.5%. The growth in the assay with NCI-H522 lung was 82.1%; with A549/ATCC NSCLC, 38.4%; in the assay with 786-0 renal, 79.8%; in the assay on COLO 205 colon, 114%; with DU-145 prostate, 87.2%; with K-562 leukemia it was 56.4%. In addition, the growth with MALME-3M melanoma is 89%; in the assay with MDA-MB-231 breast, 80.3%; with RXF 393 renal it was 82.4%; in the assay with SF-268 CNS, 78.1%; in the assay on SF-295 CNS, 81.4%; in the assay with SF-539 CNS, 75.3%. For the same molecule, the growth with UACC-257 melanoma is 82.5%; in the assay with M14 melanoma, 73.2%.
Regarding `CCOC(=O)c1c2c(n3cccc(F)c13)C(=O)c1ncccc1C2=O`, the growth in the assay on NCI-H23 lung is -0.249% (active); in the assay on NCI-H226 lung it was -6.38% (active); in the assay on NCI-H322M lung, 6.61% (active); in the assay with HOP-62 NSCLC it was -37.4% (active); with NCI-H460 lung, -22.1% (active); with HOP-92 NSCLC, 38.5%. Also, the growth in the assay on NCI-H522 lung was 1.44% (active); in the assay on A549/ATCC NSCLC it was -9.79% (active); in the assay on 786-0 renal, -17.3% (active); with COLO 205 colon, 7.04% (active); in the assay on DU-145 prostate it was 3.34% (active); in the assay on K-562 leukemia, 9.2% (active). For the same molecule, the growth in the assay on MALME-3M melanoma was 25.6%; in the assay with MDA-MB-231 breast, 38.2%; with RXF 393 renal, 1.36% (active); in the assay on SF-268 CNS, 20.9%; in the assay with SF-295 CNS, 3.24% (active); with SF-539 CNS, -9.12% (active). Further, the growth is 12.7% in the assay with UACC-257 melanoma and -33.1% (active) with M14 melanoma.
As for `Cn1ccnc1C(=O)/C=C/c1ccc(CC(=O)Nc2cc(C(F)(F)F)cc(C(F)(F)F)c2)cc1`, the growth with NCI-H23 lung is 85.4%; with NCI-H226 lung, 91.4%; in the assay on NCI-H322M lung, 73.2%; with HOP-62 NSCLC it was 85.9%; in the assay on NCI-H460 lung, 55.3%; in the assay with HOP-92 NSCLC, 87%. Moreover, the growth with NCI-H522 lung was 77.4%; with A549/ATCC NSCLC it was 60.1%; in the assay with 786-0 renal, 65.6%; in the assay on COLO 205 colon it was 98.3%; in the assay on DU-145 prostate it was 73.4%; in the assay on K-562 leukemia, 61.6%. Further, the growth is 77.9% in the assay with MALME-3M melanoma; 78.1% in the assay on MDA-MB-231 breast; 56.2% in the assay with RXF 393 renal; 64.9% in the assay on SF-268 CNS; 84.3% in the assay on SF-295 CNS; 67.1% with SF-539 CNS. Besides, the values for the growth in the assay with UACC-257 melanoma and in the assay on M14 melanoma were 72.8% and 80.5%, respectively.
